Bioassay records: PubChem BioAssay, National Center for Advancing Translational Sciences (NCATS)
The full list was thinned out, with hits kept by preference.
IL-1B inflam inh: inhibitors of inflammasome signaling (IL-1 beta secretion); THP-1 LPS/ATP IL-1B secretion, AlphaLISA, 16 h; hits give low values; activity change, % at 57.5 µM; 360,000 tested, 4.7% active; in the data active means activity change below about -50%; inconclusive means mostly about -30% to -49%
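THP-1 cells pretreated 1 hr with compounds (up to 57.5 uM final), then stimulated with LPS (250 ng/mL final) plus ATP (1.25 mM final); secreted IL-1B measured by AlphaLISA after 16 hr, decreased signal indicating inhibition.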
HT1080-NT tox: kills 2HG-producing HT-1080-NT fibrosarcoma cells; 360,000 tested, 1.6% active; Potency, µM (highest dose often 46.1 µM), for the others: top-dose activity, negative = less viability, hits mostly cytotoxic; HT-1080-NT fibrosarcoma viability, CellTiter-Glo ATP luminescence, 48 h; AID 686970;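 further: NT is the 2HG producing partner of a matched IDH1 knockdown line; potency means the concentration at half of the fitted maximal effect; 0% = DMSO-treated cells and -100% = media-only wells without cells; nearly all actives have a fitted effect of over 55% in size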
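Read-out is CellTiter-Glo luminescence after 10 minutes at room temperature, following 48 hours' compound treatment of HT-1080-NT cells (750 cells/well, RPMI, 5% FBS, 37 degrees C).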
ALOX12 inh: blocks human arachidonate 12S-lipoxygenase | Potency, µM (top dose mostly 108 µM), without a hit: at the top dose activity change, negative = inhibition, most hits filed as inhibitors | 580,000 tested, 1.1% active | P18054 | purified 12hLO, xylenol orange hydroperoxide absorbance; further: potency means the concentration at half of the fitted maximal effect
Target sequence (P18054 whole entry, looked up): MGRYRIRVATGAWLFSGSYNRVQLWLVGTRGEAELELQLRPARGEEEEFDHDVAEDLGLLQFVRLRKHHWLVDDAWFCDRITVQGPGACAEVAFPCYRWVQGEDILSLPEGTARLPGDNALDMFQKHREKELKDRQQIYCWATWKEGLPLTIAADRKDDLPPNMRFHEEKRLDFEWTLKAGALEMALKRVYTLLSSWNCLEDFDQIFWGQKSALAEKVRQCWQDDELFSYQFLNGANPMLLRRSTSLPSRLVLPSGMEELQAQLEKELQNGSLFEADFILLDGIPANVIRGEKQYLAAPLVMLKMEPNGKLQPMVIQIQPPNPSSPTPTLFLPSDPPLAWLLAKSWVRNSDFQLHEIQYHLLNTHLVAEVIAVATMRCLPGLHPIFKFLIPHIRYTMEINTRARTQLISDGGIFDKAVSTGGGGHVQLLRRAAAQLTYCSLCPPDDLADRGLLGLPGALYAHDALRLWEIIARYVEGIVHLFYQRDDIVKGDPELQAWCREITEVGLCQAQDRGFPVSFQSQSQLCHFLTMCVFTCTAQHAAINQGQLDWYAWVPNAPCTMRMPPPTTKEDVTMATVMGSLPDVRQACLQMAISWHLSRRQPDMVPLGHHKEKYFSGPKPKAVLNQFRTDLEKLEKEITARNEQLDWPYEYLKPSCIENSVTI
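Hydroperoxide product was detected by ferrous iron/xylenol orange as the 573 to 405 nm absorbance ratio. Arachidonic acid at 40 uM (final) was turned over for 30 min at room temperature by 150 nM human 12hLO, pH 7.0 Hepes buffer, after 15 min compound preincubation.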
HT1080 IDH1KD tx: toxicity to HT-1080 IDH1 knockdown cells (counter line). HT-1080 IDH1 knockdown viability, ATP luminescence, 48 h. Potency, µM (series often up to 46.1 µM), for the others: at the top dose activity, negative = toxicity, actives largely listed as cytotoxic. 360,000 tested, 2% active;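 further: potency means the concentration at half of the fitted maximal effect; 0% = DMSO wells and -100% = cell-free medium wells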
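% activity derives from luminescence (CellTiter-Glo), normalised to DMSO and no-cell wells. HT-1080-IDH1KD cells, 750/well, had 48 h compound exposure at 37 °C.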
DT40 TDP1 CPT: growth inhibition of DT40 Tdp1-/-;hTDP1 cells with camptothecin (screen for TDP1 inhibitors); Potency, µM (titrated, usually from 46.2 µM), for the others: at the top dose activity change, negative = growth inhibition, actives largely listed as inhibitors; 420,000 tested, 12% active; chicken DT40 Tdp1-/-;hTDP1 cells + 20 nM CPT, ATP luminescence, 48 h; further: potency means the concentration at half of the fitted maximal effect; nearly all actives have a fitted effect of over 55% in size
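Chicken DT40 Tdp1-/- cells complemented with human TDP1, 400 cells/well, exposed to compounds plus 20 nM camptothecin for at least 48 h at 37 C; viability read as ATP content by CellTiter-Glo luminescence.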
TDP1 cell noCPT: qHTS for Inhibitors of human tyrosyl-DNA phosphodiesterase 1 (TDP1): qHTS in cells in absence of CPT | DT40 Tdp1-/- hTDP1 cells, no CPT, ATP luminescence, 48 h | Potency, µM (top dose mostly 46.2 µM), for inactives: top-dose activity change, negative = growth inhibition, usual class: inhibitors | 420,000 tested, 15% active | AID 686978, 2013; further: potency means the concentration at half of the fitted maximal effect; nearly all actives have a fitted effect of over 55% in size
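Growth of hTDP1-complemented DT40 Tdp1-knockout cells is measured by ATP luminescence after at least 48 hr compound exposure at 37 °C, with DMSO substituting for the 20 nM CPT used in the parallel screen.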
Active calls of the source: *; ? = inconclusive; · = no result given; [ ] = dose if it differs, or a comment. Unless noted, the call rests on the fitted dose curve; in most records, active means well fitted curve in the direction sought with a large enough effect; inconclusive means small, poorly fitted or top-dose-only effect, or another doubt; inactive means no such curve, though single readings can be large; an effect the other way counts as inactive or inconclusive. Unless noted, on the % scale 0 is the no-effect control and ±100 the full control effect.

SMILES | IL-1B inflam inh | HT1080-NT tox | ALOX12 inh | HT1080 IDH1KD tx | DT40 TDP1 CPT | TDP1 cell noCPT
CC(=O)Nc1ccc(-c2cc(NC(C)=O)n(-c3ccccc3)n2)cc1 | 4.0 | 1.6% | 0.0% | 8.8% | -0.2% | -11.7%
CN(C)c1ccc(-c2ccnc3c2CC(C)(C(=O)NCc2ccccc2)O3)cc1 (stereo not given) | 45.6 | ? | -2.6% | ? | 2.91µM* | 5.17µM*
COc1cc(CCCN2C(=S)NC[C@@H]2c2ccccc2)cc(OC)c1OC | 0.9 | 4.4% | ? | -3.5% | 25.9µM* | 16.4µM*
Cc1ccc(NC(=O)c2cc3n(n2)CC(c2ccc4c(c2)OCO4)OC3)c(Cl)c1 (stereo not given) | · | · | 34.1% | · | · | ·
CCOC(=O)N1CCc2c(sc3ncn(C)c(=O)c23)C1 | · | 25.8% | 15.6% | 17.9% | 9.5% | -16.1%
Cc1noc2c(NC3CCN(C)CC3)cc(-c3ccc(Cl)cc3)nc12 | · | · | -6.0%[176 µM] | · | · | ·
COc1ccc(CNc2ncnc3c2nc2n3CCCC2)cc1 | · | · | -18.8% | · | ? | -17.7%
CCOC(=O)C1(C(=O)OCC)NC(=O)CC1CC (stereo not given) | 0.4 | 3.6% | 11.7% | 24.3% | 9.0% | 0.3%
COCCn1c(=O)cnc2cnc(N3CCNCC3)nc21 | · | · | 0.0% | · | 14.5% | -12.7%
Cc1ccc(S(=O)(=O)NC(CC(=O)O)c2ccccc2)cc1 (stereo not given) | 18.7 | -12.5% | ? | 0.0% | -8.9% | -0.2%
CC1(C)C(=O)Nc2ccccc2N1C(=O)Cn1ncc(Cl)c(Cl)c1=O | -99.0* | -10.2% | 8.2% | -25.2% | 23.1µM* | 23.1µM*
Cc1ccc(OCC(=O)Nc2ccccc2C(=O)OCc2cc(=O)n3nc(C4CC4)sc3n2)cc1 | · | · | -6.4% | · | 7.31µM* | 10.3µM*
CCCN(CCC)C(=O)c1cc2c(=O)[nH]c3ccc(C)cc3c2s1 | ? | -2.0% | -15.6% | 0.7% | ? | 16.4µM*
O=C(COc1ccccc1[N+](=O)[O-])Nc1cccc(S(=O)(=O)N2CCCC2)c1 | -1.4 | 8.0% | -16.9% | 8.2% | 23.1µM* | 20.6µM*
CC(C)CCN1CCC2(Cc3ccccc3NC2=O)C1 (stereo not given) | · | · | 25.2%[176 µM] | · | · | ·
Cc1cc2n(n1)C(c1ccsc1)Nc1c(C)cccc1-2 (stereo not given) | · | · | 24.9% | · | · | ·
N#Cc1ccc(/C=N/Nc2ccccc2Cl)cc1 | · | · | 10µM* | · | · | ·
O=C(c1ccc2ncsc2c1)N1CCN(c2cccc(C(F)(F)F)c2)CC1 | 17.5 | 8.2µM* | -23.7% | 8.2µM* | 2.91µM* | 1.46µM*
CCN(CC)CCNC(=O)c1cnn(-c2nccc(-c3cc4ccccc4o3)n2)c1C | · | · | 26.3% | · | 0.1%[9.04 µM] | ?
